Among the data in PubChem BioAssay (NCI) are growth inhibition values, retold here.

Values joined by “and” are separate entries in the source; they are usually repeats but may differ in a detail not shown here. Equal entries are not always repeated. About 79,000 compounds went through this panel and 15% of them were active in at least one assay; those are over-represented in the sample as a whole. Unmarked numbers belong to inactive results. Active and inactive are the calls of the source. Cut-off read from the data, not from the text of the source: active = growth inhibition above about 70%; inactive = the rest.

One experiment is described as follows: NCI Yeast Anticancer Drug Screen. Data for the cln2 rad14 strain (AID 165).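 Note: 0% = growth equal to vehicle treated cultures.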 Conditions: S. cerevisiae cln2 rad14 strain, at 50.0 µM, stronger effect = higher value. Put shortly: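 The screen exposed genetically defined yeast (cln2 rad14) to test compounds and scored growth inhibition relative to vehicle-treated controls.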
In the case of `O=C(/C=C/c1cc(Cl)cc(Cl)c1O)c1cccc(O)c1`, the growth inhibition was 91.5% (active). Take `NC1CCCCC1N.Nc1c(N=Nc2ccc(-c3ccc(N=Nc4cc(S(=O)(=O)[O-])c5ccccc5c4N)cc3)cc2)cc(S(=O)(=O)[O-])c2ccccc12.[OH3+].[OH3+].[Pt+4]`: the growth inhibition is 69.8%.

Consider `COC(=O)CCC(NC(=S)N/N=C(\C)c1ccccn1)C(=O)OC` (stereo unspecified), for which the growth inhibition was 83% (active). With `NC(=O)C(=O)NNc1ccccc1`, the growth inhibition was 80.8% (active).

`COc1cc(C2SCC(=O)N2c2ccc(-c3ccc(-n4c(-c5ccccc5)nc5ccccc5c4=O)cc3)cc2)ccc1O` (stereo unspecified): the growth inhibition was 25.7%.

On to `COc1ccc(/C=C/c2sc3ccccc3[n+]2CCCCI)cc1OC`, for which the growth inhibition is 29.6%.

With `Cc1c(C(C)C)cc(OCCO)cc1C(C)C`, the growth inhibition is 86.2% (active).

`Cc1cc(NCCCCCCCCNc2cc(C)nc3cc(N)ccc23)c2ccc(N)cc2n1`: the growth inhibition was 88% (active). On to `C=C(Cl)COC(=O)Nc1cccc(Cl)c1`, for which the growth inhibition is 25.1%.

Take `CC(=O)OC1CC2C(C)(C)C(=O)C=C[C@]2(C)C2CCC3(C)C(=CCC3[C@H](CO)C[C@H](O)C(=O)C(C)(C)O)[C@]12C` (stereo partly specified): the growth inhibition was 26.6%. For `COc1ccc(/C=C/C(=O)c2ccccc2)cc1OC`, the growth inhibition is -16.2% and 58.3%.

As to `COc1c(O)c(C=O)c(Br)c(C=O)c1O`, the growth inhibition was 66.5%.

For `O=[N+]([O-])c1cc(Cl)cnc1Br`, the growth inhibition was 3.2%. For `Cc1ccc2c(c1)C1(SC(C)C(=O)N1c1ccc(Cl)cc1)C(=O)N2` (stereo unspecified), the growth inhibition was 97.7% (active).

For the compound `COc1cc(CSc2ccc(O)cc2)cc(O)c1O`, the growth inhibition is 36%.

In the case of `Cc1ccc2c3ccc4c(c3n(C)c2c1)C(=O)C=CC4=O`, the growth inhibition was 33.7%.

`O=C(Nc1ccc(Cl)cc1)Nc1nnc2nc(C(C(=O)c3cccc([N+](=O)[O-])c3Cl)c3nc4nnc(NC(=O)Nc5ccc(Cl)cc5)n4[nH]c3=O)c(=O)[nH]n12`: the growth inhibition is 99.2% (active). `O=C(O)C1CC(c2ccccc2)=NN1c1ccccc1` (stereo unspecified): the growth inhibition was 62.8%. As for `CCCCc1ccc(-n2c(C)c(COC(=O)NC)c(COC(=O)NC)c2C)cc1`, the growth inhibition is 81.5% (active). For `CCC(=O)c1cc(C(=O)C(=S)SC)cc(C(=O)C(=S)SC)c1`, the growth inhibition was 88.7% (active).

With `CCn1c(O)c(C=Nc2ccccc2)s/c1=N/Nc1nc(-c2ccccc2)cs1`, the growth inhibition is 25.3%.

With `Cc1ccccc1N=C(NO)c1ccccc1`, the growth inhibition is 74.2% (active).

Consider `Cc1nc2ccccc2nc1NNc1ccccc1`, for which the growth inhibition was -11.8%.

A short description of the next experiment: NCI Yeast Anticancer Drug Screen. Data for the bub3 strain (AID 167). Particulars: S. cerevisiae bub3 mutant strain, at 1.2 µM, stronger effect = higher value. Put shortly: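 Compounds were applied to a genetically altered yeast strain carrying a cell-cycle control defect. Growth inhibition was scored against vehicle-treated controls.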
As to `O=[N+]([O-])c1cc[n+]([O-])cc1`, the growth inhibition was -12%. `CC1(C)CC(=O)C(/C=N/c2nc(-c3ccccc3)cs2)=C(O)C1`: the growth inhibition is -2%. With `Nc1nc(N)c2nc(CNc3ccc(C(=O)NC(CCC(=O)O)C(=O)O)cc3F)cnc2n1` (stereo unspecified), the growth inhibition is 6%. For `COC(=O)CC1(O)C(/C=C/c2ccccc2)C(C(=O)OC)C(=O)C(C(=O)OC)C1C(=O)OC` (stereo unspecified), the growth inhibition was -4%. `CC(C)(C)c1ccc(NS(=O)(=O)c2ccc(N)cc2)cc1`: the growth inhibition is 0%. `CCN(CC)CCNc1ccc([N+](=O)[O-])c2nc3ccccc3c(N)c12`: the growth inhibition was -15%. Turning to `CCCCN(CCCC)C(=O)/C=C/c1ccccc1`, the growth inhibition was -2%. Still for that read-out and setting: in the case of `O=c1[nH]c(-c2ccccc2)nc2c1sc1nc3ccccc3n12` it was -35%.

For the compound `O=[N+]([O-])c1ccc2c(c1)/C(=N/N=C1c3ccccc3Cc3ccccc31)c1cc([N+](=O)[O-])cc([N+](=O)[O-])c1-2`, the growth inhibition was 4%.

On to `CC(C)C(C)/C=C\C(C)C1CCC2C3=CC=C4CC(O)CCC4(C)C3CCC21C` (stereo unspecified), for which the growth inhibition is -1%. For `O=C1Nc2ccc(Br)cc2C1=Nc1ccc2c(c1)OCO2`, the growth inhibition was -26%.

Take `CCCCOCn1c(=O)[nH]c(=O)c2cc(Br)ccc21`: the growth inhibition is -46%. On the same count and under the same terms, in the case of `Cc1ccc(S/C(=C\C(=O)O)c2ccccc2)cc1` it was -4%; in that of `O=[N+]([O-])/C=C/c1cc(Cl)c(/C=C/[N+](=O)[O-])cc1Cl`, 28%; in that of `Cc1cc(S(=O)(=O)Nc2nnc3cnc4ccccc4n23)c(S)cc1Cl`, 4%.

With `O=C(/C=C/c1cc(Cl)cc(Cl)c1O)c1cccc(O)c1`, the growth inhibition was -12%. With `NC1CCCCC1N.Nc1c(N=Nc2ccc(-c3ccc(N=Nc4cc(S(=O)(=O)[O-])c5ccccc5c4N)cc3)cc2)cc(S(=O)(=O)[O-])c2ccccc12.[OH3+].[OH3+].[Pt+4]`, the growth inhibition is -1%.

Take `COC(=O)CCC(NC(=S)N/N=C(\C)c1ccccn1)C(=O)OC` (stereo unspecified): the growth inhibition was 24%. Take `NC(=O)C(=O)NNc1ccccc1`: the growth inhibition is -3%. With `COc1cc(C2SCC(=O)N2c2ccc(-c3ccc(-n4c(-c5ccccc5)nc5ccccc5c4=O)cc3)cc2)ccc1O` (stereo unspecified), the growth inhibition was 1%. Consider `COc1ccc(/C=C/c2sc3ccccc3[n+]2CCCCI)cc1OC`, for which the growth inhibition is -4%.

In the case of `Cc1c(C(C)C)cc(OCCO)cc1C(C)C`, the growth inhibition was -3%. As for `Cc1cc(NCCCCCCCCNc2cc(C)nc3cc(N)ccc23)c2ccc(N)cc2n1`, the growth inhibition was -64%. As for `C=C(Cl)COC(=O)Nc1cccc(Cl)c1`, the growth inhibition is -17%. For the compound `CC(=O)OC1CC2C(C)(C)C(=O)C=C[C@]2(C)C2CCC3(C)C(=CCC3[C@H](CO)C[C@H](O)C(=O)C(C)(C)O)[C@]12C` (stereo partly specified), the growth inhibition was -24%. Same read-out and setting: in the case of `COc1ccc(/C=C/C(=O)c2ccccc2)cc1OC` it was 4%; in that of `COc1c(O)c(C=O)c(Br)c(C=O)c1O`, -4%; in that of `O=[N+]([O-])c1cc(Cl)cnc1Br`, -8%. Regarding `Cc1ccc2c(c1)C1(SC(C)C(=O)N1c1ccc(Cl)cc1)C(=O)N2` (stereo unspecified), the growth inhibition is 3%. Still for that read-out and setting: in the case of `COc1cc(CSc2ccc(O)cc2)cc(O)c1O` it was 6%; in that of `Cc1ccc2c3ccc4c(c3n(C)c2c1)C(=O)C=CC4=O`, -14%; in that of `O=C(Nc1ccc(Cl)cc1)Nc1nnc2nc(C(C(=O)c3cccc([N+](=O)[O-])c3Cl)c3nc4nnc(NC(=O)Nc5ccc(Cl)cc5)n4[nH]c3=O)c(=O)[nH]n12`, -5%. For the compound `O=C(O)C1CC(c2ccccc2)=NN1c1ccccc1` (stereo unspecified), the growth inhibition was -28%. Turning to `CCCCc1ccc(-n2c(C)c(COC(=O)NC)c(COC(=O)NC)c2C)cc1`, the growth inhibition is -36%.

For the compound `CCC(=O)c1cc(C(=O)C(=S)SC)cc(C(=O)C(=S)SC)c1`, the growth inhibition was 6%. With `CCn1c(O)c(C=Nc2ccccc2)s/c1=N/Nc1nc(-c2ccccc2)cs1`, the growth inhibition is -5%. As to `Cc1ccccc1N=C(NO)c1ccccc1`, the growth inhibition is 3%. Take `Cc1nc2ccccc2nc1NNc1ccccc1`: the growth inhibition was 6%.
